# Source: PubChem BioAssay
# Most compounds without a hit are left out; they make up all but 3.6% or so of the library.
# Mdm2-MdmX inh: inhibitors of human Mdm2/MdmX interaction. SaOS-2 split-luciferase Mdm2/MdmX complementation, luminescence. AID 485346. inhibition, % at 8 µM. O15151+Q00987. hit rate 3% among 330,000;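 active means inhibition of at least 50% at 8 µM in the primary screen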
# Peg3 prom inh: reduces Peg3 promoter-driven luciferase expression in HeLa. hit rate 1.7% among 360,000. HeLa PEG-Prom luciferase reporter, luminescence, overnight. inhibition, % at 20 µM;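 active means inhibition of at least 50% at 20 µM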
# HSP90 inh: HSP90 refolding inhibition in rabbit reticulocyte lysate. inhibition, % at 5.6 µM. hit rate 0.91% among 290,000. AID 1789. luciferase refolding luminescence, 3 h;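 active means inhibition above the screen-wide mean plus 3 SD, computed separately per campaign, cut at about 16% in these data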;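 further: 0% = DMSO wells and 100% = 60 µM geldanamycin wells; inhibitors lower the luminescence because luciferase stays unfolded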
# CF NFkB inh: cystic fibrosis NF-kB activation inhibition. KKLEB NF-kB-GFP reporter, PAF-induced, GFP fluorescence overnight. inhibition, % at 5 µM. hit rate 0.86% among 360,000. AID 588850;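 active means at least 50% inhibition at 5 µM, scaled per plate between neutral and stimulator controls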;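 further: PAF is a Pseudomonas aeruginosa culture filtrate used as stimulus; plate controls were PAF-stimulated DMSO wells for no effect and unstimulated DMSO wells for full effect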
# LGR2 antag: Drosophila LGR2 receptor signaling inhibition; AID 720647; inhibition, % at 9.99 µM; HEK293 LGR2, CRE-luciferase, bursicon-stimulated, 4 h; hit rate 0.35% among 380,000;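 active means drop in luminescence signal, shown as inhibition above about 50% in the replicate tests, limit read from the data, passing the limit was not always enough; inconclusive means probably only some replicates passing the limit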;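 further: agonist challenge used bursicon conditioned medium at about half maximal strength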
# KKLEB cytotox: counter-screen for CF NF-kB inhibitors: cytotoxicity; KKLEB CF airway cells viability, ATPlite luminescence, overnight; stronger effect = lower value; cells stimulated with P. aeruginosa culture filtrate; activity change (cytotoxicity), % at 5 µM; hit rate 0.36% among 360,000; AID 602141;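 active means corrected activity change at or below -50% at 5 µM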
# HSP90 confirm: confirmation of HSP90 inhibitors; shares compounds with HSP90 inh; rabbit reticulocyte lysate, luciferase refolding luminescence, 3 h; inhibition, % at 5.9 µM; hit rate 64% among 2,300; AID 1846; in the data active means inhibition above about 18%;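 further: 0% = vehicle wells and 100% = reference inhibitor wells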
# luciferase ctr: firefly luciferase inhibition, HSP90 counter-screen; shares compounds with HSP90 inh; purified native firefly luciferase, luminescence; inhibition, % at 5.9 µM; hit rate 48% among 2,300; AID 1847;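 active means inhibition above the mean inhibition of all tested sample wells plus 3 SD, cut at about 10% in these data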;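 further: 0% = DMSO with luciferase and 100% = wells lacking luciferase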
# Target sequence (P08659 whole entry, looked up): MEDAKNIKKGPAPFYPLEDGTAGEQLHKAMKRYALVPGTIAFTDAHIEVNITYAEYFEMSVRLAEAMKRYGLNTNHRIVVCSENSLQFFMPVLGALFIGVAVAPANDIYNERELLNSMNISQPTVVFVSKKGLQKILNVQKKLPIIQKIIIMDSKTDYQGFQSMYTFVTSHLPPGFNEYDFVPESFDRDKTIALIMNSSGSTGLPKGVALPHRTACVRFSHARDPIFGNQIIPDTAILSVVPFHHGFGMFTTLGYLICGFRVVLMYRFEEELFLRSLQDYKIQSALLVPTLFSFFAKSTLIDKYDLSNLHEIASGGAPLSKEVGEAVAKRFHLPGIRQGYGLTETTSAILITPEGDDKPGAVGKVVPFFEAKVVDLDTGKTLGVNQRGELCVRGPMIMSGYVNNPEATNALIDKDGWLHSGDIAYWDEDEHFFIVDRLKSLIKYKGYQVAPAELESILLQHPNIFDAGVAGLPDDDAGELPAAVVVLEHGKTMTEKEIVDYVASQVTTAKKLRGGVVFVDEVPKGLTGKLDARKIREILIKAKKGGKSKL
# Numbers without * were called inactive; ? = inconclusive; . = not tested or not shown.
SMILES,Mdm2-MdmX inh,Peg3 prom inh,HSP90 inh,CF NFkB inh,LGR2 antag,KKLEB cytotox,HSP90 confirm,luciferase ctr
COc1cccc2cc(-c3nc4ccccc4o3)c(=O)oc12,24.2,-195.7,18.6*,-13.7,-120.7,11.9,18.1*,1.5
C[C@H](CO)N1C[C@H](C)[C@H](CN(C)Cc2ccc(C(F)(F)F)cc2)Oc2c(NC(=O)c3nc4ccccc4s3)cccc2C1=O,.,.,.,.,10.2,.,.,.
CO[C@H]1CN(C)C(=O)c2ccc(NC(=O)CC(F)(F)F)cc2OC[C@@H](C)N(S(=O)(=O)c2cn(C)cn2)C[C@@H]1C,.,.,.,.,0.2,.,.,.
CCOC(=O)CON1C(=O)c2ccccc2C1=O,9.2,23.4,26.2*,1.3,2.1,-2.4,-3.5,-5.8
Cc1ccc(Nc2nc(-c3sc(NC(=O)c4ccc([N+](=O)[O-])cc4)nc3C)cs2)cc1,-58.3,.,80.8*,.,.,.,44.8*,-10.2
C[C@H]1CN([C@@H](C)CO)C(=O)Cc2cc(NC(=O)Cc3ccccc3)ccc2O[C@H]1CN(C)C,.,.,.,.,17.1,.,.,.
CCCN(C)C[C@@H]1Oc2cc(C3=CCCC3)ccc2S(=O)(=O)N([C@H](C)CO)C[C@@H]1C,.,.,.,.,6.0,.,.,.
O=C(COc1ccccc1)Nc1nccs1,-53.7,-203.6,10.0,9.1,-17.4,-7.6,.,.
Cc1ccccc1Nc1nc(-c2sc(NC(=O)c3ccccc3)nc2C)cs1,20.9,.,58.7*,.,.,.,30.3*,-13.6
Cc1ccc(-c2ccc(/C=N/NC(=O)c3ccccc3O)o2)cc1,16.4,.,21.6*,.,.,.,-3.1,-11.2
N/C(=N\OC(=O)c1cccc(Br)c1)c1ccccn1,-66.3,-53.7,42.2*,-6.9,77.1*,-13.3,25.8*,73.7*
Cc1onc(-c2ccccc2Cl)c1C(=O)Nc1sc2c(c1C#N)CCC2,1.9,35.4,-1.7,-10.6,21.9,18.8,.,.
O=C(Nc1cccc(Cl)c1)N[C@@H]1CC[C@H](CCNC(=O)C2CCCCC2)O[C@@H]1CO,.,.,.,.,1.7,.,.,.
COCCNC(=O)C(=O)NCCN1CCOCC1,7.5,21.7,-0.5,-1.0,.,1.4,.,.
COc1ccccc1C(=O)N(Cc1ccccc1)c1ccc(C)cc1,6.2,30.5,57.1*,41.4,-5.0,-19.5,-6.6,-10.7
CCOC(=O)c1c(NC(=O)Cc2ccccc2)sc2c1CC(C)(C)NC2(C)C,36.2,21.2,1.4,9.7,7.1,-21.8,.,.
CNC[C@H]1Oc2ccc(NS(=O)(=O)c3ccc(OC)cc3)cc2CC(=O)N([C@H](C)CO)C[C@@H]1C,.,.,.,.,-25.5,.,.,.
COc1ccc(S(=O)(=O)Nc2ccc3c(c2)CC(=O)N([C@@H](C)CO)C[C@H](C)[C@@H](CN(C)C(=O)NC2CCCCC2)O3)cc1,.,.,.,.,-25.9,.,.,.
O=C(O)c1cccc(NC(=O)c2ccccc2)c1,.,-13.0,.,-8.3,28.7,3.2,.,.
Cc1nc(NC(=O)c2ccccc2)sc1-c1csc(Nc2cccc(Cl)c2)n1,-20.7,.,41.8*,.,.,.,26.6*,-18.3
C[C@@H]1CN([C@@H](C)CO)C(=O)c2cc(NC(=O)c3ccncc3)ccc2O[C@@H](C)CCCCO[C@H]1CN(C)S(=O)(=O)c1cn(C)cn1,.,.,.,.,10.6,.,.,.
Cc1cc(C)n2c(Nc3c(C)cccc3C)c(-c3ccccn3)nc2n1,.,.,.,.,-5.0,.,.,.
Cc1noc(C)c1S(=O)(=O)Nc1ccc2c(c1)CC(=O)N([C@H](C)CO)C[C@@H](C)[C@@H](CN(C)CC1CCCCC1)O2,.,.,.,.,0.8,.,.,.
O=C(Nc1cccc(Cl)c1)Nc1cccc(C(=O)O)c1,-4.5,-27.8,50.8*,2.0,?,-12.6,69.4*,62.8*
CNC(=S)N/N=C/c1ccc(-c2cccc(C(=O)O)c2)o1,20.9,-52.5,26.4*,-4.1,65.1*,-4.1,14.7,0.3
SMILES,Mdm2-MdmX inh,Peg3 prom inh,HSP90 inh,CF NFkB inh,LGR2 antag,KKLEB cytotox,HSP90 confirm,luciferase ctr
CO[C@H]1CN(C)C(=O)c2cc(NC(=O)Nc3ccc(F)cc3)ccc2OC[C@H](C)NC[C@H]1C,.,.,.,.,9.8,.,.,.
Cc1ccc(S(=O)(=O)N(C)C[C@H]2OCCCC[C@H](C)Oc3ccc(NC(=O)NC(C)C)cc3C(=O)N([C@H](C)CO)C[C@@H]2C)cc1,.,.,.,.,-9.1,.,.,.
CC(C)C(=O)N(Cc1cc(=O)[nH]c2ccccc12)c1ccccc1,-14.2,19.0,80.6*,7.9,.,-1.1,-6.8,-7.5
CCCN(C)C[C@H]1Oc2ncc(-c3cccc(C#N)c3)cc2C(=O)N([C@H](C)CO)C[C@H]1C,.,.,.,.,-9.1,.,.,.
CCN(CC)c1ccc2cc(NC(=O)CCC(=O)O)c(=O)oc2c1,29.2,43.9,32.6*,-10.4,19.3,-5.3,36.0*,-31.5
C/C(=N/NC(=O)c1ccccn1)c1ccc(O)cc1,-30.5,-166.8,20.4*,-19.3,-11.7,3.5,6.4,-13.7
CC(=O)N(C1=C(N2CCOCC2)C(=O)c2ccccc2C1=O)c1ccc(C(=O)O)cc1,24.8,12.4,24.3*,-4.4,3.2,-0.1,6.2,0.5
C[C@@H]1CN([C@@H](C)CO)C(=O)CCCn2cc(nn2)CO[C@@H]1CN(C)Cc1ccc2c(c1)OCCN2C,.,.,.,.,22.7,.,.,.
O=C(NC(c1ccc(Cl)cc1)c1cnccn1)C1CCN(CCOc2ccc(F)cc2)CC1 (configuration not stated),.,-2.8,.,15.6,.,-5.9,.,.
COc1ccc(C(=O)NNc2ccccc2)cc1,-8.2,11.6,-4.2,19.0,-0.1,-5.9,.,.
O=C(NCc1cccs1)C1CCCCC1,-20.1,-5.3,26.0*,-11.9,.,-3.4,-3.1,-7.4
